Hits are enriched below; roughly 1.4% of the tested compounds scored in any of these assays.
EBV gp42 inh = EBV gp42 inhibition | Q1HVG2 | Fluorescence polarization binding assay, mP read-out | inhibition, % (tested at 21.74 µM) | actives 0.42% (n = 220,000) | AID 1085; in the data active = inhibition above about 50%
Target sequence (Q1HVG2 whole entry, looked up): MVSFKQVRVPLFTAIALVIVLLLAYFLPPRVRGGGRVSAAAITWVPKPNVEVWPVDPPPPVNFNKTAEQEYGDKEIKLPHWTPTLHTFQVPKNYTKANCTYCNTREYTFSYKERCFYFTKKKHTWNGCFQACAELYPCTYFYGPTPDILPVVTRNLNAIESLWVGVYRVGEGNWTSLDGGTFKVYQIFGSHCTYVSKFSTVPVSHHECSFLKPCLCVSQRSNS
Bcl-xL primary = inhibitors of human Bcl-xL; actives 0.7% (n = 320,000); GST-Bcl-xL / FITC-Bim BH3 peptide fluorescence polarization; inhibition, % at 10.9 µM; Q07817;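 active = inhibition above the mean of all tested compounds plus 3 SD, cutoff set per campaign, cut at about 30% in these data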;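 also: inhibitors lower millipolarization by displacing the labeled peptide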
eLon inh = E. coli protease La inhibition | AID 602123 | inhibition, % at 7.94 µM | actives 0.42% (n = 360,000) | purified E. coli Lon protease, fluorescence polarization | P0A9M0; in the data active = inhibition above about 13%, passing the limit was not always enough
MEX-5 binding = C. elegans MEX-5 TCR-2 RNA binding activity; Q9XUB2; MEX-5/FITC-TCR2 RNA binding, fluorescence polarization; hits give low values; activity score (negative = inhibition of binding), % at 10 µM; actives 0.38% (n = 300,000); AID 1832;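 active = inhibition past about -25% in most replicates, and total fluorescence under double the plate's negative control median, limit read from the data; inconclusive = replicates evenly split on the limit, or fluorescence at least double controls; inactive = too little inhibition in most replicates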
MCL1 BIM primary = disrupts human MCL1 binding to BIM-BH3 peptide. Q07820. GST-MCL1 / FITC-Bim-BH3 fluorescence polarization. inhibition, % at 10.9 µM. actives 0.68% (n = 320,000). AID 2057;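 active = inhibition above the mean inhibition of all tested compounds plus 3 SD, set per campaign, cut at about 40% in these data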;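 also: higher means more loss of mP so more displacement of Bim peptide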
Target sequence (Q07820 whole entry, looked up): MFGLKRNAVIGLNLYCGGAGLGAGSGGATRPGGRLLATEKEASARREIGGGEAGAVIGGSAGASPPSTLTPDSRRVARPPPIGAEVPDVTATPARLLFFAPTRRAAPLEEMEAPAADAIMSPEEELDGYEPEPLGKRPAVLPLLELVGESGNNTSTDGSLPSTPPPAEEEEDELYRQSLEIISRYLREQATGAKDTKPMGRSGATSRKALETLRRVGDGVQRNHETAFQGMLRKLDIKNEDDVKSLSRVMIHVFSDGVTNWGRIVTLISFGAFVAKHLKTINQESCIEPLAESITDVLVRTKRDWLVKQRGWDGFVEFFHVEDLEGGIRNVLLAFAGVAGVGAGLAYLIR
GLD-1 TGE inh = GLD-1-TGE RNA interaction inhibition (C. elegans); Q17339; purified GLD-1 + fluorescein TGE RNA, fluorescence polarization; inhibition, % at 5.96 µM; actives 0.44% (n = 320,000);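 active = percent inhibition above a per-plate cutoff, the plate mean of test compounds plus 3 SD, cut at about 30% in these data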
Hits are given with their value.

Screening CC1=C(C#N)C(=O)N(C2CCS(=O)(=O)C2)C(=O)/C1=C\c1ccco1 (stereo not given) returned EBV gp42 inh 124.5, Bcl-xL primary 49.3, MEX-5 binding -98.5, MCL1 BIM primary 105.4 and GLD-1 TGE inh inactive.
For CN1c2ccccc2N(C)C1(C)c1cccc2ccccc12 the results were EBV gp42 inh inactive, Bcl-xL primary 42.7, eLon inh inactive, MEX-5 binding inactive, MCL1 BIM primary inactive and GLD-1 TGE inh inactive.
O=C(/C=C/[C@H]1O[C@@H](n2ccc(=O)[nH]c2=O)[C@H](O)[C@@H]1O)NCCN1CCCC1 was read as eLon inh inactive.
Screening Cc1ccc(NC(=O)c2cc(S(=O)(=O)N3CCOCC3)cn2C)cc1Cl returned Bcl-xL primary inactive, eLon inh inactive, MEX-5 binding inactive, MCL1 BIM primary inactive and GLD-1 TGE inh inactive.
Screening CCOC(=O)c1c(-c2ccccc2)c(C(C)=O)c(=O)n(C)c1C returned EBV gp42 inh inactive, Bcl-xL primary inactive, eLon inh inactive, MEX-5 binding inactive, MCL1 BIM primary inactive and GLD-1 TGE inh inactive.
Screening CC(/C=C1\SC(=S)N(NC(=O)c2ccc(C)cc2)C1=O)=C\c1ccccc1 returned EBV gp42 inh inactive, Bcl-xL primary inactive, eLon inh inactive, MEX-5 binding inactive, MCL1 BIM primary inactive and GLD-1 TGE inh inactive.
Screening COc1ccc(-n2c(C)cc(/C=C3\SC(=S)N(Cc4ccco4)C3=O)c2C)cc1 returned EBV gp42 inh 80, Bcl-xL primary inactive, eLon inh inactive, MEX-5 binding -28, MCL1 BIM primary inactive and GLD-1 TGE inh inactive.
`Cc1cc(C)c(C#N)c(SCC(=O)N2CCN(Cc3ccccc3)CC2)n1` gave EBV gp42 inh inactive, Bcl-xL primary inactive, eLon inh inactive, MEX-5 binding inactive, MCL1 BIM primary inactive and GLD-1 TGE inh inactive.
Screening CC1(C)OC2CC3C4CC(F)C5=CC(=O)C=CC5(C)C4(F)C(O)CC3(C)C2(C(=O)CO)O1 (stereo not given) returned Bcl-xL primary 56.9, eLon inh inactive, MEX-5 binding inactive, MCL1 BIM primary 52.9 and GLD-1 TGE inh inactive.
For Cc1cc(C(=O)Nc2cccc(C)c2C)c2ccccc2n1 the results were Bcl-xL primary inactive, eLon inh inactive, MEX-5 binding inactive, MCL1 BIM primary inactive and GLD-1 TGE inh inactive.
Screening O=c1nc2s/c(=C\c3ccc(-c4ccccc4[N+](=O)[O-])o3)c(=O)n2nc1-c1ccccc1 returned EBV gp42 inh 176, eLon inh inactive and MEX-5 binding inactive.
`Cc1cc(/C=C(/C#N)c2nc3ccccc3[nH]2)c(C)n1-c1cc(C(=O)O)cc(C(=O)O)c1` gave EBV gp42 inh 129.0, eLon inh inactive and MEX-5 binding inactive.
For Cc1cccc2cc3c(N)c(C#N)sc3nc12 the results were EBV gp42 inh inactive, Bcl-xL primary 34.8, eLon inh inactive, MEX-5 binding inactive, MCL1 BIM primary inactive and GLD-1 TGE inh inactive.
Screening CCOc1ccc(C2C=C(c3ccc(C)cc3)Nc3ncnn32)cc1 (stereo not given) returned EBV gp42 inh inactive, Bcl-xL primary 46.7, MEX-5 binding inactive, MCL1 BIM primary 41.4 and GLD-1 TGE inh inactive.
For Cc1ccc2c(c1)C1(OCCCO1)C(=O)N2 the results were Bcl-xL primary inactive, eLon inh inactive, MEX-5 binding inactive, MCL1 BIM primary inactive and GLD-1 TGE inh inactive.
For CCc1ccc2c(c1)NC(=O)C2(C)Cc1ccc(C(F)(F)F)o1 (stereo not given) the results were eLon inh inactive.
For O=C(Nc1ccccc1F)c1cc(-c2ccco2)nc2ccccc12 the results were Bcl-xL primary inactive, eLon inh inactive, MCL1 BIM primary inactive and GLD-1 TGE inh inactive.
`O=C(Nc1ccc(C(=O)N2CCCC2)cc1)C1CCCCC1` gave eLon inh inactive.
For N=c1oc2ccc3ccccc3c2cc1-c1nc(-c2ccccc2)cs1 the results were EBV gp42 inh 66, Bcl-xL primary inactive, eLon inh inactive, MEX-5 binding inactive, MCL1 BIM primary inactive and GLD-1 TGE inh inactive.
Screening CCC1c2ccc(C)n2CCN1C(=O)Nc1ccc(F)cc1 (stereo not given) returned EBV gp42 inh inactive, Bcl-xL primary 45.5, eLon inh inactive, MEX-5 binding inactive, MCL1 BIM primary 42.3 and GLD-1 TGE inh inactive.
`CCCCn1c(N)c(NCc2ccccc2OC)c(=O)[nH]c1=O` gave EBV gp42 inh inactive, Bcl-xL primary inactive, eLon inh inactive, MEX-5 binding inactive, MCL1 BIM primary inactive and GLD-1 TGE inh inactive.
O=C(Cc1ccccc1F)Nc1nc2ccccc2[nH]1 was read as EBV gp42 inh inactive, Bcl-xL primary inactive, eLon inh inactive, MEX-5 binding inactive, MCL1 BIM primary inactive and GLD-1 TGE inh inactive.
Cc1cnc(CNC(=O)CC2C(=O)NCCN2Cc2ccccc2C(F)(F)F)cn1 (stereo not given) was read as Bcl-xL primary 34.6, eLon inh inactive, MEX-5 binding inactive, MCL1 BIM primary inactive and GLD-1 TGE inh inactive.
For CC(=O)N(C1=C(Cl)C(=O)c2ccccc2C1=O)C1CCCCC1 the results were EBV gp42 inh inactive, Bcl-xL primary inactive, eLon inh inactive, MEX-5 binding -48.2, MCL1 BIM primary inactive and GLD-1 TGE inh inactive.
CCOc1ccc(OCC(=O)OCC(=O)N2CCN(S(=O)(=O)c3ccc(C)cc3C)CC2)cc1 was read as eLon inh inactive.
For CCN1CCc2c(C#N)c(N3CCCCC3)nc(NCc3ccccc3)c2C1 the results were EBV gp42 inh inactive, Bcl-xL primary inactive, eLon inh inactive, MEX-5 binding inactive, MCL1 BIM primary inactive and GLD-1 TGE inh inactive.
Screening CN(C)c1ccc(/C=N/NC(=O)c2cnc3ccccc3c2)cc1 returned EBV gp42 inh 76.0, Bcl-xL primary inactive, eLon inh inactive, MEX-5 binding -43.9, MCL1 BIM primary inactive and GLD-1 TGE inh inactive.
`CCc1nn(C)c2c(=O)c(=O)c2n(C)[nH]1` gave EBV gp42 inh inactive, Bcl-xL primary 33.1, eLon inh inactive, MEX-5 binding inactive, MCL1 BIM primary inactive and GLD-1 TGE inh inactive.
For Cc1cnc(C(=O)NNC(=O)c2ccc(Br)cc2)cn1 the results were Bcl-xL primary inactive, eLon inh inactive, MEX-5 binding -41.3, MCL1 BIM primary inactive and GLD-1 TGE inh inactive.
For COC(OC)c1ccnc(-c2ccc(OC(=O)c3ccccc3)cc2)n1 the results were EBV gp42 inh inactive, Bcl-xL primary inactive, eLon inh inactive, MEX-5 binding inactive, MCL1 BIM primary inactive and GLD-1 TGE inh inactive.
`OCCN1CCN(CCCN2c3ccccc3Sc3ccc(Cl)cc32)CC1` gave EBV gp42 inh inactive, Bcl-xL primary inactive, eLon inh inactive, MEX-5 binding inactive, MCL1 BIM primary inactive and GLD-1 TGE inh inactive.

Bioassay records: PubChem BioAssay, several laboratories
